Assay [1] is described as follows: cAMP Responsive Elements (CRE) small molecule antagonists, cell-based qHTS assay: qHTS cell viability counter screen (AID 2060913). Note: nearly all actives have a fitted effect of over 40% in size. An outline of the steps: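 Cytotoxicity read in the same wells as the CRE-bla HEK293T antagonist assay: after 3 h compound with 0.25 uM NKH477 final and 2 h beta-lactamase substrate, CellTiter-Glo luminescence measured.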
On the technique in general: In qHTS, concentration-response curves come from the screen itself.

A short description of assay [2]: cAMP Responsive Elements (CRE) small molecule agonists, cell-based qHTS assay: qHTS cell viability counter screen (AID 2060914). Note: nearly all actives have a fitted effect of over 50% in size. The method in brief: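 Cytotoxicity was measured as ATP luminescence (CellTiter-Glo, 30 min at room temperature) in the same wells as the CRE-bla FRET read-out. HEK293T CRE-bla cells had 3 h compound exposure at 37C/5% CO2.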

Results filed as inconclusive are left out. A call without a number means that no potency is given here. Calls of active or inactive are those of the source. Calls come from the whole dose curve; as a rule, active = well fitted cell-killing curve with a large enough effect in the repeat runs; inconclusive = weak or mixed curves, or effect the other way; inactive = flat fitted curve, though single readings scatter.
Potency is the fitted concentration of half-maximal effect.

In the case of `CSc1ccc(Cl)cc1`, the Potency result in assay [1] and in assay [2] was “inactive” each time.
As to `CC[C@@]1(O)C(=O)OCc2c1cc1n(c2=O)Cc2cc3c(CN(C)C)c(O)ccc3nc2-1`, the Potency entry in assay [1] and in assay [2] was “inactive” in each case.
Consider `O=[N+]([O-])c1ccc2[nH]ncc2c1`, for which the Potency entry in assay [1] and in assay [2] was “inactive” in each case.
On to `C/C(=C1\CCOC(=O)S1)N(C=O)Cc1cnc(C)nc1N`, for which the Potency result in assay [1] and in assay [2] was “inactive” in each case.
Regarding `O=S1(=O)CC(Cl)(Cl)C(Cl)(Cl)C1`, the Potency in assay [1] is 15.4 µM (active); in assay [2], 34.4 µM (active).
On the same counts, the results for `CCCC(=O)C(=O)O` are “inactive” and “inactive”.
On the same counts, the results for `COc1cc(NS(=O)(=O)c2ccc(N)cc2)nc(C)n1` are “inactive” and “inactive”.
On the same counts, the results for `CC(C)=CCC/C(C)=C/CO` are “inactive” and “inactive”.
Consider `Nc1cccc(N)n1`, for which the Potency entry in assay [1] and in assay [2] was “inactive” in each case.
In the case of `CC/C=C\CCCCCO`, the Potency result in assay [1] and in assay [2] was “inactive” each time.
As for `CCC(C)(CCCC(C)C)OC(C)=O` (configuration not stated), the Potency entry in assay [1] and in assay [2] was “inactive” throughout.
For the compound `CCCCCCCCCCCCOCCOS(=O)(=O)O`, the Potency entry in assay [1] and in assay [2] was “inactive” throughout.
In the case of `C=C(C)C(=O)OCCOC1CC2CC1C1C=CCC21` (configuration not stated), the Potency entry in assay [1] and in assay [2] was “inactive” each time.
With `Cc1c[nH]c2ccccc12`, the Potency result in assay [1] and in assay [2] was “inactive” in each case.
In the case of `Cn1nnc2c(C(N)=O)ncn2c1=O`, the Potency result in assay [1] and in assay [2] was “inactive” in each case.
Turning to `CSc1cnc(C)cn1`, the Potency entry in assay [1] and in assay [2] was “inactive” throughout.
In the case of `CC(=O)Oc1ccccc1C(=O)O`, the Potency entry in assay [1] and in assay [2] was “inactive” in each case.
As for `CCCC(=O)OCOC(=O)C1=C(C)NC(C)=C(C(=O)OC)C1c1cccc(Cl)c1Cl` (configuration not stated), the Potency entry in assay [1] and in assay [2] was “inactive” in each case.
For `CC(C)(CO)[N+](=O)[O-]`, the Potency entry in assay [1] and in assay [2] was “inactive” each time.
Take `O=c1[nH]c(=O)n([C@H]2O[C@H](CO)[C@@H](O)[C@@H]2O)cc1/C=C\Br`: the Potency entry in assay [1] and in assay [2] was “inactive” each time.
As to `Cc1ccccc1OCC1CO1` (configuration not stated), the Potency result in assay [1] and in assay [2] was “inactive” each time.
